The results in this text go back to PubChem BioAssay (Tox21).

Assay [1] is described as follows: qHTS assay to identify small molecule agonists of the peroxisome proliferator-activated receptor delta (PPARd) signaling pathway - cell viability counter screen (AID 743211). Further: nearly all actives have a fitted effect of over 55% in size. Further: potency means the concentration at half of the fitted maximal effect. The following applies: PPARd-bla HEK293H viability, CellTiter-Glo luminescence, 17 h; series mostly up to 62.6 µM. An outline of the steps: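 In the same wells used for beta-lactamase reporter measurement, cytotoxicity is scored by CellTiter-Glo. HEK293H PPARd-bla cells receive compound for 17 h at 37C following a 5 h settling period.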

Assay [2] is described as follows: qHTS assay to identify small molecule antagonists of the peroxisome proliferator-activated receptor delta (PPARd) signaling pathway - cell viability counter screen (AID 743213). Further: nearly all actives have a fitted effect of over 50% in size. Further: potency means the concentration at half of the fitted maximal effect. To be noted: PPARd-bla HEK293H viability, CellTiter-Glo luminescence, 17 h; series mostly up to 62 µM. A digest of the protocol: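 Viability counter-screen, qHTS format: PPARd-bla HEK293H, L165041 300 nM final, 17 h compound exposure at 37 C, CellTiter-Glo luminescence after 30 min RT.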

The target of assay [3] is Peroxisome proliferator-activated receptor delta (Homo sapiens) (UniProt Q03181). Put plainly: qHTS assay to identify small molecule antagonists of the peroxisome proliferator-activated receptor delta (PPARd) signaling pathway (AID 743215; active means well fitted inhibition curve with a large enough effect in the signal ratio in the repeat runs, not every such curve was filed as active; the % refers to the signal ratio;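 further: cells stimulated with agonist L165041 at 300 nM final during compound exposure; potency means the concentration at half of the fitted maximal effect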). The following applies: HEK293H PPARd-UAS-bla, beta-lactamase FRET ratio, antagonist, 17 h; series mostly up to 62 µM. An outline of the steps: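 Antagonist-mode beta-lactamase reporter screen: HEK293H cells with UAS-bla under PPARd control, stimulated by 300 nM L165041 (final) alongside test compound for 17 h at 37 C, then FRET fluorescence after 2 h substrate incubation.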
Chain of Peroxisome proliferator-activated receptor delta (Homo sapiens) (Q03181 whole entry, looked up): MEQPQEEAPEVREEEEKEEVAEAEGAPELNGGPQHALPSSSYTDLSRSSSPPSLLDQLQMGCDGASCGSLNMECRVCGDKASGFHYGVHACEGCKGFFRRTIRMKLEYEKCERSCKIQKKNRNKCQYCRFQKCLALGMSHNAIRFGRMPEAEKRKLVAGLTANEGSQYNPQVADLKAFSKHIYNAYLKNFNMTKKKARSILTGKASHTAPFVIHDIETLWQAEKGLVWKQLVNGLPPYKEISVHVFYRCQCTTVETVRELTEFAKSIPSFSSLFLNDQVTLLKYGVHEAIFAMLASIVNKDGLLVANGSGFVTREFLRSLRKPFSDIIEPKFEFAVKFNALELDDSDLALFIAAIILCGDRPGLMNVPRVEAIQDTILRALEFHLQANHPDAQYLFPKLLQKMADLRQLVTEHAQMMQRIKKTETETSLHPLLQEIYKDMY
On the technique in general: In qHTS, concentration-response curves come from the screen itself.

Assay [4] can be described thus: qHTS assay to identify small molecule agonists of the farnesoid-X-receptor (FXR) signaling pathway - cell viability counter screen (AID 743218). Further: nearly all actives have a fitted effect of over 45% in size. Further: potency means the concentration at half of the fitted maximal effect. The following applies: FXR-bla HEK293T viability, CellTiter-Glo luminescence, 16 h; series mostly up to 62.6 µM. An outline of the steps:
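In GeneBLAzer FXR-UAS-bla HEK 293T cells, compounds act for 16 h at 37 C. Cell viability is then scored in the reporter wells by CellTiter-Glo, 30 min at RT, luminescence.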

Assay [5] has as its target Bile acid receptor (Homo sapiens) (UniProt Q96RI1). Put plainly: qHTS assay to identify small molecule agonists of the farnesoid-X-receptor (FXR) signaling pathway (AID 743220; active means well fitted activation curve with a large enough effect in the signal ratio in the repeat runs, not every such curve was filed as active; the % refers to the signal ratio). To be noted: HEK293T FXR-UAS-bla, beta-lactamase FRET ratio, 16 h; series mostly up to 62.6 µM. A digest of the protocol:
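Beta-lactamase reporter under UAS control in GeneBLAzer FXR HEK 293T cells (5000/well) measured with LiveBLAzer FRET substrate after 2 h at room temperature. Compound exposure lasted 16 h at 37C.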

Assay [6] is described as follows: qHTS assay to identify small molecule antagonists of the farnesoid-X-receptor (FXR) signaling pathway - cell viability counter screen (AID 743221; active means well fitted cell-killing curve with a large enough effect in the repeat runs, not every such curve was filed as active; further: nearly all actives have a fitted effect of over 50% in size). The following applies: FXR-bla HEK293T viability, CellTiter-Glo luminescence, 16 h; series mostly up to 62.6 µM. A digest of the protocol: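 Here viability was scored by luminescence after CellTiter-Glo addition to wells already read for beta-lactamase. Prior treatment: compound plus CDCA (50 uM final), 16 h, 37 C, HEK 293T FXR-bla cells.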

The target of assay [7] is Vitamin D3 receptor (Homo sapiens) (UniProt P11473). Briefly: qHTS assay to identify small molecule agonists of the vitamin D receptor (VDR) signaling pathway (AID 743222; calls by dose curve). To be noted: HEK293T VDR-UAS-bla, beta-lactamase FRET ratio, 16 h; series mostly up to 63.5 µM. A digest of the protocol: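 Agonist activity measured in VDR-bla reporter cells. Exposure 16 h, 37C, 5% CO2; detection by B/G FRET substrate, 2 h RT.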
Chain of Vitamin D3 receptor (Homo sapiens) (P11473 whole entry, looked up): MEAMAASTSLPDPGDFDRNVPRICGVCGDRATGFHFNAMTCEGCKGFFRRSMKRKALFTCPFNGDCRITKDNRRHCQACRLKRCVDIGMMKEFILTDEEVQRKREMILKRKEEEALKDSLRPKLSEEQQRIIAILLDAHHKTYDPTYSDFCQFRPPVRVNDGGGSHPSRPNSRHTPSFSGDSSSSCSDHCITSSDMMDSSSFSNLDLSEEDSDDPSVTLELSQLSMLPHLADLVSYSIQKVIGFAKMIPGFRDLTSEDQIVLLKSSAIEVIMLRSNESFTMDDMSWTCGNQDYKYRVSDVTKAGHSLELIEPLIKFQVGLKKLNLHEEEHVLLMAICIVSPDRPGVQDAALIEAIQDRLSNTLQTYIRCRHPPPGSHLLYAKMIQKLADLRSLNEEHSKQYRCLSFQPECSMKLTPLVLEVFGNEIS

For assay [8], the target named is Bile acid receptor (Homo sapiens) (UniProt Q96RI1). Briefly: qHTS assay to identify small molecule antagonists of the farnesoid-X-receptor (FXR) signaling pathway (AID 743217; active means well fitted inhibition curve with a large enough effect in the signal ratio in the repeat runs, not every such curve was filed as active; the % refers to the signal ratio). To be noted: HEK293T FXR-UAS-bla, beta-lactamase ratio, CDCA-stimulated, 16 h; series mostly up to 62.6 µM. An outline of the steps:
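Beta-lactamase reporter under UAS control in HEK 293T cells; compound exposure 16 h at 37 °C in the presence of chenodeoxycholic acid (50 uM final); signal from B/G FRET substrate after 2 h at room temperature.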

For assay [9], the target named is Vitamin D3 receptor (Homo sapiens) (UniProt P11473). Put plainly: qHTS assay to identify small molecule antagonists of the vitamin D receptor (VDR) signaling pathway (AID 743223; active means well fitted inhibition curve with a large enough effect in the signal ratio in the repeat runs, not every such curve was filed as active; the % refers to the signal ratio). To be noted: VDR-UAS-bla HEK293T, beta-lactamase FRET ratio, 16 h; series mostly up to 61 µM. An outline of the steps: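 Inhibition of agonist-driven VDR signalling is scored in VDR-bla cells: 3 nM final 1alpha,25-dihydroxyvitamin D3 plus compound, 16 h at 37C, then beta-lactamase detection by FRET substrate fluorescence after 2 h.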

Several values for one entry are separate records, joined by “and”; a condition that tells them apart may be missing. Identical values can stand only once. Records with an inconclusive call do not appear. Activity calls are given as the source filed them. Unless noted, the call rests on the fitted dose curve; in most records, active means well fitted curve in the direction sought with a large enough effect in the repeat runs; inconclusive means weak or mixed curves; inactive means no such curve, though single readings can be large; an effect the other way counts as inactive or inconclusive.

Chain of Bile acid receptor (Homo sapiens) (Q96RI1 whole entry, looked up): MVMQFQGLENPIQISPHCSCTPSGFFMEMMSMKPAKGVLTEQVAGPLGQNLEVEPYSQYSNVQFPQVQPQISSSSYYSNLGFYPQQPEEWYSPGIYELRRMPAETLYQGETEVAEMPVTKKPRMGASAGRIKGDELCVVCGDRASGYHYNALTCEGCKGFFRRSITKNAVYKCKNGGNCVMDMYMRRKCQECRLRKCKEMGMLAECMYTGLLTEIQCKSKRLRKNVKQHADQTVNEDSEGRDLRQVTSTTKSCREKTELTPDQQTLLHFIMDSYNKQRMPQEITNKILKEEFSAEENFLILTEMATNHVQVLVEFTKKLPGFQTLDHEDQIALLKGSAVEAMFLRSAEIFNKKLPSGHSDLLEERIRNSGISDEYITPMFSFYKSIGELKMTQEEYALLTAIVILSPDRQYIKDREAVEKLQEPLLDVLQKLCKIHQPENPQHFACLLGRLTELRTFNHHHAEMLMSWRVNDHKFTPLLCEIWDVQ

For the molecule `O[C@@H](c1cc(C(F)(F)F)nc2c(C(F)(F)F)cccc12)[C@H]1CCCCN1`, the Potency in assay [1] was 10.6 µM (active); in [2], 8.41 µM (active); in assay [3] it was 13.3 µM (active); in [4], 13.3 µM (active). For the same molecule, the Potency result in [5] was “inactive”.

With `CN1[C@@H]2CC[C@H]1CC(OC(=O)C(CO)c1ccccc1)C2` (some centres not stated), the Potency result in [1], in assay [2] and in assay [4] was “inactive” in each case.

For the molecule `CC1=C(/C=C/C(C)=C/C=C/C(C)=C/C(=O)Nc2ccc(O)cc2)C(C)(C)CCC1`, the Potency in [1] was 3.56 µM (active) and 4.73 µM (active); in [2], 12.6 µM (active) and 7.5 µM (active); in assay [4], 44.8 µM (active) and 11.9 µM (active).

As to `CC(=O)Nc1ccc(O)cc1`, the Potency result in assay [1], in assay [2], in assay [4] and in [6] was “inactive” each time.

Regarding `COC(=O)CC#N`, the Potency result in assay [1], in assay [2], in assay [4] and in [6] was “inactive” in each case.

Consider `CCCSS/C(CCO)=C(\C)N(C=O)Cc1cnc(C)nc1N`, for which the Potency entry in [1], in assay [2], in assay [4] and in assay [7] was “inactive” each time.

`Clc1ccc(C(Cn2ccnc2)OCc2ccsc2Cl)c(Cl)c1` (configuration not stated): the values for the Potency in assay [1] and in [4] were 29.8 µM (active) and 18.8 µM (active), respectively. Besides, the Potency result in assay [2] and in assay [7] was “inactive” in each case.

With `O=C(O)CCCCCCC(=O)O`, the Potency result in [1], in [2], in assay [8], in assay [4], in assay [6] and in assay [7] was “inactive” each time. Further, in assay [9], the Potency result is “inactive”.

In the case of `O=C1OC(OC(=O)c2cccnc2Nc2cccc(C(F)(F)F)c2)c2ccccc21` (configuration not stated), the Potency result in [1], in [2], in [4], in assay [6] and in [7] was “inactive” throughout.

`Oc1c(Br)cc(Br)c2cccnc12`: the Potency was 2.98 µM (active) in assay [1] and 3.35 µM (active) in assay [2]. Further, the Potency result in assay [4] and in assay [6] was “inactive” in each case.

`C=C1C(C)(C)[C@@]2(Cl)C(Cl)[C@]1(Cl)C(Cl)(Cl)C2(Cl)Cl` (some centres not stated): the Potency was 38.2 µM (active) in [1] and 53.9 µM (active) in assay [4]. In addition, the Potency result in assay [2] and in assay [7] was “inactive” throughout.
